This note sets out measurements from PubChem BioAssay (EPA / NIEHS).

Values joined by “and” are separate entries in the source; they are usually repeats but may differ in a detail not shown here. Equal entries are not always repeated. Active and inactive are the calls of the source. Rule for the calls: active = hit-call score of the fitted dose curve at least 0.9, where 1 is the maximum; inactive = score below 0.9.

Read-out in this assay: Matrix Metallopeptidase 1 (MMP1), MMP1 (gene 4312)
The assay is described as follows: BSK_hDFCGF_MMP1: BioMAP Diversity Plus: hDFCGF Assay for Matrix Metallopeptidase 1 (MMP1) Biomarker Activity (AID 2283064). The settings on record: primary human foreskin fibroblasts; actives raise or lower the signal. As for the experimental part: BSK_hDFCGF is a cell-based, multiplexed-readout assay that uses foreskin fibroblast, a human skin primary cell, with measurements taken at 24 hours after chemical dosing in a 96-well plate.BSK_hDFCGF_MMP1 is an assay component measured in the BSK_hDFCGF assay. It measures MMP-1 antibody related to regulation of gene expression using ELISA technology.Data from the assay component BSK_hDFCGF_MMP1 was analyzed into 1 assay endpoint. This assay endpoint, BSK_hDFCGF_MMP1, was analyzed with bidirectional fitting relative to DMSO as the negative control and baseline of activity. Using a type of binding reporter, gain or loss-of-signal activity can be used to understand changes in the signaling as they relate to the gene MMP1. Furthermore, this assay endpoint can be referred to as a primary readout, because this assay has produced multiple assay endpoints where this one serves a signaling function. To generalize the intended target to other relatable targets, this assay endpoint is annotated to the protease intended target family, where the subfamily is matrix metalloproteinase.
The levels of cell surface (or secreted, indicated by the prefix "s") biomarker endpoints were measured by ELISA. Overt cytotoxicity to cells in confluent adherent cultures (all systems other than the BT system) was assessed by measuring total protein levels using sulforhodamine B (SRB) staining in parallel cultures at the time of biomarker measurements, indicated as SRB endpoints. For proliferation assays for adherent cell types, individual cell types are cultured at sub-confluence and relative cell numbers quantified by SRB staining at time points optimized for each system (48 h: 3C and CASM3C systems; 72 h: BT and HDF3CGF systems; 96 h: SAg system). SRB was performed by staining cells with 0.1% SRB after fixation with 10% TCA and reading wells at 560 nm.Viability and proliferation of PBMC (T cells) was quantified by Alamar Blue reduction for the SAg and BT systems. For PBMC viability (referred to as PBMC Cytotoxicity within the assay endpoint names), cells were plated (75,000/well in a 96-well plate) and then chemical samples added for 1 h before addition of activators, SEB and TSST-1 (20 ng/mL final concentration each). Cells were incubated for 90 h. Then, Alamar Blue (20 uL/well) (Invitrogen, Cat DAL1100) was added for 6 h, and the plates were read with a fluorescence microplate reader at 546/580 nm (excitation/emission). For PBMC proliferation, cells were plated and activated as above but incubated for only 16 h prior to addition of Alamar Blue. Plates were read after 6 h.
Take `c1ccc(CCc2ccccc2)cc1`: the AC50 was 36.7 µM (active).

Regarding `CC(C=O)Cc1ccc(C(C)(C)C)cc1` (stereo not given), the result was inactive.

Regarding `Clc1cc(Cl)c(-c2c(Cl)c(Cl)cc(Cl)c2Cl)cc1Cl`, the AC50 was 18.5 µM (active).

With `C[C@@H]1CCN(C(=O)[C@H](CCCN=C(N)N)NS(=O)(=O)c2cccc3c2NC[C@H](C)C3)[C@@H](C(=O)O)C1`, the outcome was inactive.

On to `CN(C)C(=S)SC(=S)N(C)C`, for which the AC50 was 36.2 µM (active).

In the case of `CC=Cc1ccc(OCC)c(O)c1`, the outcome was inactive.

In the case of `C=C(C)[C@H]1CC=C(C)C(=O)C1`, the outcome was inactive.

On to `CC(CN=Cc1ccccc1O)N=Cc1ccccc1O` (stereo not given), for which the result was inactive.

In the case of `CCCCCCCCCCCCCCCC(=O)OC/C=C(C)/C=C/C=C(C)/C=C/C1=C(C)CCCC1(C)C`, the result was inactive.

For `c1ccc2cc(Nc3ccc(Nc4ccc5ccccc5c4)cc3)ccc2c1`, the outcome was inactive.

Take `CC1(C)CCC[C@]2(C)[C@H]3CCO[C@]3(C)CC[C@@H]12`: the AC50 was 35 µM (active) and 36 µM (active).

For the molecule `CCCCN(CCCC)C(=O)N(CCCC)CCCC`, the AC50 was 11.5 µM (active).

On to `IC(I)I`, for which the outcome was inactive.

`CCCCCCC(CO)CCCC` (stereo not given): the AC50 was 31.1 µM (active) and 30.7 µM (active).

In the case of `CC(=O)C1(C)CC2=C(CCCC2(C)C)CC1C` (stereo not given), the AC50 was 12.8 µM (active).

Turning to `COc1cc(Cl)c(OC)cc1N`, the outcome was inactive.

Regarding `CC(=O)c1c(C)c([N+](=O)[O-])c(C(C)(C)C)c([N+](=O)[O-])c1C`, the result was inactive.

For the molecule `COc1ccc(OC)c(N=Nc2c(O)ccc3ccccc23)c1`, the AC50 was 14.2 µM (active).

Take `O=C(Nc1ccc2c(O)c(N=Nc3ccc(N=Nc4ccc(S(=O)(=O)O)cc4)cc3)c(S(=O)(=O)O)cc2c1)c1ccccc1`: the result was inactive.

As to `COc1ccc(CCN2CCC(Nc3nc4ccccc4n3Cc3ccc(F)cc3)CC2)cc1`, the result was inactive.

With `CCN(CC)C(=O)N(CC)CC`, the outcome was inactive.

As for `CCOC(=O)C(C#N)=C(c1ccccc1)c1ccccc1`, the result was inactive.

Turning to `CCC(C)c1cc([N+](=O)[O-])cc([N+](=O)[O-])c1OC(=O)OC(C)C` (stereo not given), the AC50 was 11 µM (active).

Turning to `C=C(C)C(=O)OCC(CC)(COC(=O)C(=C)C)COC(=O)C(=C)C`, the AC50 is 37.9 µM (active).

On to `CN(c1nccc(=O)[nH]1)C1CCN(c2nc3ccccc3n2Cc2ccc(F)cc2)CC1`, for which the result was inactive.

Turning to `C1=CC2C3C=CC(C3)C2C1` (stereo not given), the outcome was inactive.

Consider `c1ccc(Oc2ccccc2)cc1`, for which the result was inactive.

For the molecule `CCCCCC(C=O)=Cc1ccccc1`, the AC50 was 0.146 µM (active).

For `CS(=O)(=O)c1ccc(C2=C(c3ccccc3)C(=O)OC2)cc1`, the outcome was inactive.

Take `C=C(C)C(=O)OCCOCCOCCOCCOC(=O)C(=C)C`: the result was inactive.

Consider `C=CC(C)(O)CCC=C(C)C` (stereo not given), for which the outcome was inactive.

Take `CS(=O)(=O)OCCCCOS(C)(=O)=O`: the result was inactive.

On to `CCCCOC(=O)CCCCCCCC(=O)OCCCC`, for which the outcome was inactive.

Take `O=C1c2ccccc2C(=O)c2c(O)ccc(O)c21`: the result was inactive.

Take `CC(C)(C)CC(C)(C)c1ccc(OCCOCC[N+](C)(C)Cc2ccccc2)cc1`: the AC50 is 5 µM (active).

Turning to `CN(C)C(=O)Nc1ccc(Oc2ccc(Cl)cc2)cc1`, the outcome was inactive.

Regarding `O=C1OC[C@H](Cc2cccc(O)c2)[C@H]1Cc1cccc(O)c1`, the outcome was inactive.

Turning to `O=CN1CCOCC1`, the outcome was inactive.

For the molecule `CC(C)(N=C=O)c1cccc(C(C)(C)N=C=O)c1`, the outcome was inactive.

Turning to `Oc1c(Cl)cc(Cl)c(Cl)c1Cc1c(O)c(Cl)cc(Cl)c1Cl`, the concentration at half-maximal activity (AC50) was 3.28 µM (active).
